Marburg entry inh: qHTS for inhibitors of binding or entry into cells for Marburg Virus. hit rate 1.8% among 300,000. Marburg virus pseudotyped entry inhibition, cell reporter. Potency, µM (top dose mostly 37.8 µM), for inactives: at the highest dose activity change, negative = inhibition, hits mostly inhibitors; calls by dose curve; tested in HEK293 cells; also: potency is read from the fitted curve at half-maximal effect
VACV Venus inh: qHTS for Stage-Specific Inhibitors of Vaccinia Orthopoxvirus: Venus Reporter Primary qHTS | Vaccinia virus Venus reporter expression, fluorescence | Potency, µM (doses to about 36.5 µM), inactives show at the highest dose activity change, negative = inhibition, actives largely listed as inhibitors | hit rate 0.46% among 330,000 | AID 720580, 2013; calls by dose curve; tested in A549 cells; also: potency is read from the fitted curve at half-maximal effect; nearly all actives have a fitted effect of over 30% in size
VACV mCherry inh: qHTS for Stage-Specific Inhibitors of Vaccinia Orthopoxvirus: mCherry Reporter Primary qHTS; Vaccinia virus mCherry reporter infection, fluorescence; Potency, µM (series often up to 36.5 µM), inactives show top-dose activity change, negative = inhibition, usual class: inhibitors; hit rate 0.63% among 310,000; AID 720579, 2013; calls by dose curve; tested in A549 cells; also: potency is read from the fitted curve at half-maximal effect; nearly all actives have a fitted effect of over 35% in size
HCMV antiviral: qHTS Assay for inhibitors of the human cytomegalovirus (HCMV); HFF cells, HCMV-luciferase reporter, 72 h; hits give low values; activity change, negative = inhibition, % at 57.5 µM; hit rate 4.5% among 410,000; in the data active = activity change below about -60%; inconclusive = no clear call, values can overlap the other calls; inactive = above about -39%
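Two compound doses tested in HFFs infected with HCMV-luciferase, MOI 1 PFU/cell, 72 h at 37C. Lysate luminescence read with OneGlo; data normalized against buffer-only and 10uM Salinomycin inhibitor controls.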
FMDV antiviral: High Throughput Screening for Foot and Mouth Disease Virus Antivirals; FMDV antiviral cell-based qHTS; Potency, µM (top dose mostly 57.9 µM), for inactives: at the top dose activity change, negative = inhibition, hits mostly inhibitors; hit rate 1.2% among 410,000; AID 1159524, 2015; calls by dose curve; tested in HEK293T cells; also: read-out not given here; potency is read from the fitted curve at half-maximal effect; nearly all actives have a fitted effect of over 45% in size
Lassa entry inh: qHTS for Inhibitors of binding or entry into cells for Lassa Virus; Lassa virus pseudotype entry inhibition, cell reporter; Potency, µM (highest dose often 37.9 µM), without a hit: top-dose activity change, negative = inhibition, hits mostly inhibitors; hit rate 1.2% among 300,000; AID 540256, 2011; calls by dose curve; tested in HEK293 cells; also: potency is read from the fitted curve at half-maximal effect; nearly all actives have a fitted effect of over 50% in size
* hit, by the source's call; i = inactive; ? = inconclusive; . = no result shown; [ ] = remark or other dose. Sampled rows, rich in hits. Any-hit rate of the full collection: about 6.5%. % is scaled to controls: 0 for no effect and ±100 for the full control effect.

SMILES	Marburg entry inh	VACV Venus inh	VACV mCherry inh	HCMV antiviral	FMDV antiviral	Lassa entry inh
O=C([C@@H]1CC1(c1ccccc1)c1ccccc1)N1CCOCC1	-6%	.	.	.	.	.
Cc1ccc(-c2nn(-c3cccc([N+](=O)[O-])c3)c3c2cnc2ccc(F)cc23)cc1	.	-3%	?	6	15%	-16%[46.1 µM]
O=C(CNCc1ccccc1Cl)Nc1ccccc1N1CCCCC1	?	5%	i	-12	-22%	20%[46.1 µM]
O=C(NCCS(=O)(=O)N1CCN(c2ccccc2)CC1)C12CC3CC(CC(C3)C1)C2	.	?	-20%	?	?	.
COc1ccc(N2CCN(C(=S)Nc3ccccc3)CC2)cc1	?	-7%	-18%	-15	16%	?
S=C(NCc1ccc(Cl)cc1Cl)NC1CCCCC1	?	?	?	-78*	-6%	8.9µM*
C[C@@H]1CN([C@H](C)CO)C(=O)c2cc(NC(=O)Nc3ccc(C(F)(F)F)cc3)ccc2O[C@H]1CN(C)Cc1ccc(Cl)c(Cl)c1	.	10µM*	?	-97*	-18%	.
CC(=O)Nc1ccccc1-c1nc2ccccc2n(C(C)C(=O)c2ccc(C)c(C)c2)c1=O (configuration not stated)	?	-1%	-5%	1	-23%	1%[46.1 µM]
CC1CC(C)(C)NC(=S)N1CCC(=O)Nc1ccc2c(c1)OCCO2 (configuration not stated)	11µM*	?	?	53	?	3.5µM*
Cc1cc(Cl)ccc1NC(=S)NCc1ccco1	?	-14%	i	-61*	0%	9%
CC(NC(c1ccccc1)c1ccccc1)C(=O)N1CCCc2ccccc21 (configuration not stated)	-37%	?	-25%	-25	?	?
Cc1ccccc1NS(=O)(=O)c1cc(C(=O)NCCSC2CCCCC2)ccc1C	?	-13%	-17%	?	.	8.2µM*
O=C(NCc1ccccc1Cl)c1ccc2c(c1)ncn2-c1cccc(F)c1	.	-18%	-13%	-31	30%	12%[46.1 µM]
CCOc1ccc(OCC)c(NC(=O)CN(C)S(=O)(=O)c2ccc3nc(C)sc3c2)c1	-3%	-24%	?	?	32µM*	?
FC(F)Sc1ccc(NC(=S)NCC2CCCCC2)cc1	-26%	.	.	-97*	9%	-26%
C=CCOC(=O)N[C@@H](Cc1ccccc1)/C(C(=O)OC)=C(\C)NCc1ccccc1	-11%[14.2 µM]	.	.	.	.	.
CC(C)[N+]1(C)[C@@H]2CC[C@H]1CC(OC(=O)[C@@H](CO)c1ccccc1)C2 (some centres not stated)	.	.	.	.	-7%	.
CCOC(=O)[C@]12C[C@@H]3CCN(C(=O)N(C(C)=O)[C@@H]1c1ccccc1)[C@@H]32	-9%[14.2 µM]	.	.	.	.	.
Cc1cc(C)c(S(=O)(=O)NCCCn2ccnc2)cc1C	3.5µM*	-12%	-19%	-13	88%	?
Cc1ccc(C(=O)N/C(=C\c2ccc(-c3cccc([N+](=O)[O-])c3)o2)C(=O)NCCCN(C)C)cc1	?	?	?	-39	-8%	?
COc1ccc(OC)c2c(/C=C/c3ccc(N(C)C)cc3)ccnc12	.	6%	-16%	.	.	.
COc1ccccc1CNC(=O)c1ccc(CSc2nc3ccncc3n2Cc2cccc(F)c2)cc1	-6%[46.1 µM]	-27%	-18%	-30	-23%	.
CN(C)S(=O)(=O)c1cccc(C(=O)NC2CCSc3ccccc32)c1 (configuration not stated)	18%[46.1 µM]	-7%	i	-11	18%	2%[46.1 µM]
CCOC(=O)Cc1csc(NC(=O)c2ccc(C)c(S(=O)(=O)N3CCOCC3)c2)n1	.	.	.	0	32µM*	.
O=C(CSc1ccccc1)N1CCCC(N2CCN(c3ccc(F)cc3)CC2)C1 (configuration not stated)	?	-28%	-25%	-70*	-17%	-29%[46.1 µM]
SMILES	Marburg entry inh	VACV Venus inh	VACV mCherry inh	HCMV antiviral	FMDV antiviral	Lassa entry inh
CCOC(=O)c1c(NC(=O)COC(=O)c2ccccc2NC)sc(C(=O)N(C)C)c1C	?	-2%	i	-12	25µM*	?
COc1cccc(Nc2nc(NCC3CCCO3)c3ccccc3n2)c1 (configuration not stated)	?	?	?	?	20µM*	?
COc1ccc(Nc2nc3[nH]c(=O)cc(O)c3s2)cc1	?	5%	1%	-25	-3%	?
Cn1cc(C=CC(=O)O)c2nccnc21	.	-7%	-9%	-62*	-8%	.
COC(=O)C1C=CC(OC2OC(COC(C)=O)C(OC(C)=O)C(OC(C)=O)C2OC(C)=O)n2c(=O)n(-c3ccccc3)c(=O)n21 (configuration not stated)	?	?	10µM*	-98*	25µM*	?
COc1cc(OC)c2c(-c3ccccc3)cc(=O)oc2c1C(CCN1CCCCC1)c1ccc(N(C)C)cc1 (configuration not stated)	.	?	?	.	-10%	.
Cc1cc(S(=O)(=O)NCCCn2ccnc2)c(C)cc1Cl	-12%[46.1 µM]	-13%	i	-12	27%	5%[46.1 µM]
NNC(=O)c1cccc(COc2ccccc2Br)c1	?	-28%	-12%	165	-21%	?
Cc1ccc2c(c1)c1ccc3c(c1n2C)C(=O)C=CC3=O	.	.	.	?	32µM*	.
Cc1ccc(Cn2c(=N)c(C(=O)NCc3ccco3)cc3c(=O)n4ccccc4nc32)cc1	13µM*	11%	11%	5	-2%	?
CCOC(=O)c1[nH]c2ccc(OC)cc2c1NC(=O)CCN1CCC[C@@H](C)C1	3%[46.1 µM]	.	.	.	.	.
CCC[C@H]1[C@@H](NS(=O)(=O)c2ccccc2C)CC[C@@]23CCCN2C(=O)CCC[C@@H]13	.	.	.	-26	.	.
Cn1c(N)c(C(=O)COC(=O)c2ccccc2C(=O)c2ccccc2)c(=O)n(C)c1=O	.	.	.	0	2%	.
Cc1cc2nc(C(=O)NC3CCCCC3)c(-c3cccc(Br)c3)nc2cc1C	.	.	.	28	.	.
COC(=O)C1=C(C)N(Cc2ccc(C(F)(F)F)cc2)C(=NCc2ccccc2)NC1c1cccc(C(F)(F)F)c1 (configuration not stated)	.	.	.	-101*	.	.
CCC(C)NC(=O)c1cc2n(n1)CCCN(Cc1ccc(C)cc1)C2=O (configuration not stated)	.	-2%	-17%	-27	-7%	-16%[46.1 µM]

Compound activity (PubChem)
